Results as given in the supplement of paper PMC11732987, “Enantioselective OTUD7B fragment discovery through chemoproteomics screening and high-throughput optimisation” (Communications Chemistry, 2025).

How the values were obtained:
Assay in all cases: log2 ratio of Biotin-Ahx-Ub-VS probe labelling (fragment/DMSO); higher = less target engagement (more negative = stronger competition), active = hit call of the paper (q ≤ 0.05, log2 ratio ≤ -1)
Details in all cases: compound concentration: 200 uM; treatment time: 3 h
USP34 = USP34 (UniProt Q70CQ2)
USP34, sequence (Q70CQ2 whole entry, the tested form may be a part): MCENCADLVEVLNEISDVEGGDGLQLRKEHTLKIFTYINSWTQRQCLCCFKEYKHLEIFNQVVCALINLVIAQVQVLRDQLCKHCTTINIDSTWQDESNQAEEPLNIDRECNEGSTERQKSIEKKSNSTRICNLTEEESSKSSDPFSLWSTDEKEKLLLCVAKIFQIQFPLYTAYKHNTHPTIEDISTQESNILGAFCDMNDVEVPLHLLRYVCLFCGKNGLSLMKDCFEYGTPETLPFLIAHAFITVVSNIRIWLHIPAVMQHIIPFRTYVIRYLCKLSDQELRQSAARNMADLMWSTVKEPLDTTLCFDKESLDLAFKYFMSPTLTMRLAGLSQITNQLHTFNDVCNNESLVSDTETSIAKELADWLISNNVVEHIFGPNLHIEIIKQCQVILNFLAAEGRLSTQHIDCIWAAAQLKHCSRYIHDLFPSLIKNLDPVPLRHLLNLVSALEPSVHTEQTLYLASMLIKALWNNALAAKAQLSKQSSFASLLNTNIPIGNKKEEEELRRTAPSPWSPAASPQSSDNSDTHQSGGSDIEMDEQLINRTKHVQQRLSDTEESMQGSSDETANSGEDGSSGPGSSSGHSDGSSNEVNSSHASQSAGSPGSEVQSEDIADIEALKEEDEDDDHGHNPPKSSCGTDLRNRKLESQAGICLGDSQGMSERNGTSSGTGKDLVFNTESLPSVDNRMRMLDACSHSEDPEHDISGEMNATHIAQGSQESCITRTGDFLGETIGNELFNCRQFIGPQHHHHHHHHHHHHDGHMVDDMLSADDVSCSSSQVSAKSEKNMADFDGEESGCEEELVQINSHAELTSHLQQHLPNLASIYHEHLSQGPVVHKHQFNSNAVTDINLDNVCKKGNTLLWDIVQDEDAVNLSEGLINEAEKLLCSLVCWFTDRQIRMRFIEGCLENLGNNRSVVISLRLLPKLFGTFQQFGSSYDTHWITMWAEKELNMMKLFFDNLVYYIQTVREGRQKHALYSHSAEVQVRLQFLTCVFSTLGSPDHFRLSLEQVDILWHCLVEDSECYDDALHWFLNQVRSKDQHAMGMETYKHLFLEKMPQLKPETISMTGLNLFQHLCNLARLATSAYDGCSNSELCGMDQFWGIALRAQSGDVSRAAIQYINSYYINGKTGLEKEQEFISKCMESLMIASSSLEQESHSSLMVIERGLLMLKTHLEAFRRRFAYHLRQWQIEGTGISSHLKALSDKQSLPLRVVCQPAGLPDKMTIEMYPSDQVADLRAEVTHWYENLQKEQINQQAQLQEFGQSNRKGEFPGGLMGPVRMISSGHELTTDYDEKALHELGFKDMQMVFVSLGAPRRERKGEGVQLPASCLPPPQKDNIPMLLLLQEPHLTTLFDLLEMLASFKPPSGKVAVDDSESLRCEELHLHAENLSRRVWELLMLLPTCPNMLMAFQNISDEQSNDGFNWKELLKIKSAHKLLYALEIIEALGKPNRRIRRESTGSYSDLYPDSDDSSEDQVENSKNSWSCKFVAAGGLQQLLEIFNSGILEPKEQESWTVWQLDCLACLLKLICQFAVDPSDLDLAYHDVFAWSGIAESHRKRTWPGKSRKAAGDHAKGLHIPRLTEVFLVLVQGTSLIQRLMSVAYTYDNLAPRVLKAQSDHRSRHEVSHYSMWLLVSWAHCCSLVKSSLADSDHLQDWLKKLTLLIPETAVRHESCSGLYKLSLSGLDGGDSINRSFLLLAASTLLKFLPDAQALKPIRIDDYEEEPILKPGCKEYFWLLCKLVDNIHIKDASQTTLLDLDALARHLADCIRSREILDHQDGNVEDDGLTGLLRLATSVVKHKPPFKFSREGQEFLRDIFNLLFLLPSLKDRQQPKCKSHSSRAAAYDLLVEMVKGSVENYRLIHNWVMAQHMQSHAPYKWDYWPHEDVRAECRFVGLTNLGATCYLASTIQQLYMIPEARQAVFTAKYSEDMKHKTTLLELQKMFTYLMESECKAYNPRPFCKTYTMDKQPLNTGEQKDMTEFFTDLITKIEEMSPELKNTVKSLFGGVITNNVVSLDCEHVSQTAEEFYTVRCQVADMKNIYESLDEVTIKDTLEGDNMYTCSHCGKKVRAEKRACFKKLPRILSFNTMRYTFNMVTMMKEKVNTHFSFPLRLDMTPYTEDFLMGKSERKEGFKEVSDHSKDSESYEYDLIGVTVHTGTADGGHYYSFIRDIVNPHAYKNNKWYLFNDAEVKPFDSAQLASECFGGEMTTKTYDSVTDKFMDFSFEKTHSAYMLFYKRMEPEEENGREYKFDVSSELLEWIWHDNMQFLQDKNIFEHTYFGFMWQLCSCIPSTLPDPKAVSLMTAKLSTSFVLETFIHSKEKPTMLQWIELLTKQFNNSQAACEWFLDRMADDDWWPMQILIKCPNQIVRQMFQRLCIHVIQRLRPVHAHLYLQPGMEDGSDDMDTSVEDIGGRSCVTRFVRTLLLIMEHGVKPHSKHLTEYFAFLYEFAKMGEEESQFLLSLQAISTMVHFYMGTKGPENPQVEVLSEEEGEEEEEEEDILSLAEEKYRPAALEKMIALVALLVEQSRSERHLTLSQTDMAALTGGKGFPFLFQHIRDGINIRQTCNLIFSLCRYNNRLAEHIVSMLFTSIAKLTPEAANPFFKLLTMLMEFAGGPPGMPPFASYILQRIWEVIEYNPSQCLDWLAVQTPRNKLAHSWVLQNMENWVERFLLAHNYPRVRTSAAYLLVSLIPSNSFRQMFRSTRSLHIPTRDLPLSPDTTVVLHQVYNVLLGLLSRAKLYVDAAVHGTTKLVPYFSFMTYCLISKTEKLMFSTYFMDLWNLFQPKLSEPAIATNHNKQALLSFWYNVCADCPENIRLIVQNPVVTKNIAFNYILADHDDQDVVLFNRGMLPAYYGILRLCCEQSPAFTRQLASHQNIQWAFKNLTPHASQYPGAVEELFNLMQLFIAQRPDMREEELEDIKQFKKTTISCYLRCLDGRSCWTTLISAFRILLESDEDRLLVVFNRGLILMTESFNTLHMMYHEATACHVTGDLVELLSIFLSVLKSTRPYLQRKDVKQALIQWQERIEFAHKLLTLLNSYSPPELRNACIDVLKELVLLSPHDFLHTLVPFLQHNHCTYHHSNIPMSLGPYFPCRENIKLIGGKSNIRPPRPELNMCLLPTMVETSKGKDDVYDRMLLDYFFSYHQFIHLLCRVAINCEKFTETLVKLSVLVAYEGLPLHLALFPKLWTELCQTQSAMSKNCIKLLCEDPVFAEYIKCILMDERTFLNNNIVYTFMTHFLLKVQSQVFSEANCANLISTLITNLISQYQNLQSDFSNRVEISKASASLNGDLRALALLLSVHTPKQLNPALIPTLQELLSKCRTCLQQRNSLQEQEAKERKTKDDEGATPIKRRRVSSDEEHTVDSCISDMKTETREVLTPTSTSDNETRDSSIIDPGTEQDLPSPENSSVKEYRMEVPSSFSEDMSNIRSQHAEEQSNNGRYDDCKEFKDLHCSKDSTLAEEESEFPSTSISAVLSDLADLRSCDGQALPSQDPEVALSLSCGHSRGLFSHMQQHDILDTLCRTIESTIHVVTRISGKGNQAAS
Summary of the method: (§1)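 Average log2 ratios of fragment over vehicle were obtained by unpaired t-test from global-median-normalised Spectronaut label-free quantities. Proteins with ≥2 unique peptides were included. HEK293T lysate (495 µg per sample) was treated in triplicate with fragment at 200 µM or vehicle for 3 h, then with Biotin-Ahx-Ub-VS at 0.5 µM final for 1 h, and labelled DUBs were NeutrAvidin-enriched and run by diaPASEF LC-MS/MS.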

USP36 = target: T1, USP36 (UniProt Q9P275)
T1 sequence (whole entry): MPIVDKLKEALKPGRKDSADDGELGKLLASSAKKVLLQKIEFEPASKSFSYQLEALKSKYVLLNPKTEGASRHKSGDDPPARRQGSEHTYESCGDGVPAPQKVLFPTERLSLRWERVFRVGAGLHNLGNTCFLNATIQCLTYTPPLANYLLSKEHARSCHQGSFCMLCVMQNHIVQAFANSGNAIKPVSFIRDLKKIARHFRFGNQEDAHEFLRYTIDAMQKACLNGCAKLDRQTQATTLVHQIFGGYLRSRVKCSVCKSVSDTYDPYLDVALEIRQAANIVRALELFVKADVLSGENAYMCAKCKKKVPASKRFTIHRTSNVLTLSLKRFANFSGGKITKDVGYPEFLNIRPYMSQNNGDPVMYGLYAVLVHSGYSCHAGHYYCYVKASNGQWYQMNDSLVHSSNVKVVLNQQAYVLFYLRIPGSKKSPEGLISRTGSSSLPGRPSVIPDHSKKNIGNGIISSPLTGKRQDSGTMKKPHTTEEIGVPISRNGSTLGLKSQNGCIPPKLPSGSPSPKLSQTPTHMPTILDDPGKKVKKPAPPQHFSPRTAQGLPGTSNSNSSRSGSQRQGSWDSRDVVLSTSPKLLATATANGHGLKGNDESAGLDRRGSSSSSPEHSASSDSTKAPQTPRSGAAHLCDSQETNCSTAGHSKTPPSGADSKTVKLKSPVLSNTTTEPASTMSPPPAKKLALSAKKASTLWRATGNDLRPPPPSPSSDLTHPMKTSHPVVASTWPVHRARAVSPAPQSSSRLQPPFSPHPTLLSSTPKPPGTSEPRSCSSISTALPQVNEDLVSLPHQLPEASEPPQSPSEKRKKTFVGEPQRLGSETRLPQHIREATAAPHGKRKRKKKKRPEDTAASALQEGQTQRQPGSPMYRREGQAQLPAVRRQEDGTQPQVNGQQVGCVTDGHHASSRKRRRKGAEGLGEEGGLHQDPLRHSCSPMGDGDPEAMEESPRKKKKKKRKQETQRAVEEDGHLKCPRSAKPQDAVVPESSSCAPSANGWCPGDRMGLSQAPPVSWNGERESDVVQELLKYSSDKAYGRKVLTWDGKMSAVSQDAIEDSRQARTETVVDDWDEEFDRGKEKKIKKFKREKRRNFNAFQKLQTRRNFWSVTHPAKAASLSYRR
Summary of the method: as §1

USP38 = target: T2, USP38 (UniProt Q8NB14)
T2 sequence (whole entry): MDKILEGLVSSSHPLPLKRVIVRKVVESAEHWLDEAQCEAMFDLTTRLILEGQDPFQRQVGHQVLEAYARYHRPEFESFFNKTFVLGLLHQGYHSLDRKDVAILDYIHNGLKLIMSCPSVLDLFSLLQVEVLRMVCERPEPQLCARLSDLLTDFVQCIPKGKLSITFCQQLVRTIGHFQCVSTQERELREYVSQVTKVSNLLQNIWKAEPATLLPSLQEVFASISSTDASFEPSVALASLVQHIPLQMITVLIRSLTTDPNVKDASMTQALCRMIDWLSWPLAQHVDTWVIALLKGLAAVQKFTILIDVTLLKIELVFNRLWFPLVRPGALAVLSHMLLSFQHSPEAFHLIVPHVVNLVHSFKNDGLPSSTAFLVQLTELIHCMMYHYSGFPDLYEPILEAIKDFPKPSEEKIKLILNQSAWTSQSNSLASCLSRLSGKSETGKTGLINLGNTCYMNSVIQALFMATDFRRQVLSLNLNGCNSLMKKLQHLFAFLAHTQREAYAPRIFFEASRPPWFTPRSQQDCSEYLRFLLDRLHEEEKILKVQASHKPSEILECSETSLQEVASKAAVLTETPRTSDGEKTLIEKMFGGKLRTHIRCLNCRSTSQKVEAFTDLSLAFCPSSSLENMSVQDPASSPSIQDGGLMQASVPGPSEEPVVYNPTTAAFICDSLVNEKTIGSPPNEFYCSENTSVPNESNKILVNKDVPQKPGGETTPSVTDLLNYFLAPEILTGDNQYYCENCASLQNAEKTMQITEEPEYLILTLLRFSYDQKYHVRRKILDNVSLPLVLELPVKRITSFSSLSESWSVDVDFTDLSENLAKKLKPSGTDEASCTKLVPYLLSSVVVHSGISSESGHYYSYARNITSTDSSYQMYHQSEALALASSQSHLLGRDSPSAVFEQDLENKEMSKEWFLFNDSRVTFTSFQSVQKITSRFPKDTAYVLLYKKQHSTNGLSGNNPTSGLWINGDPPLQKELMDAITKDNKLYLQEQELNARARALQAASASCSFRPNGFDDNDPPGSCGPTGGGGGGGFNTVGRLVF
Summary of the method: as §1

USP39 = target: T3, USP39 (UniProt Q53GS9)
T3 sequence (whole entry): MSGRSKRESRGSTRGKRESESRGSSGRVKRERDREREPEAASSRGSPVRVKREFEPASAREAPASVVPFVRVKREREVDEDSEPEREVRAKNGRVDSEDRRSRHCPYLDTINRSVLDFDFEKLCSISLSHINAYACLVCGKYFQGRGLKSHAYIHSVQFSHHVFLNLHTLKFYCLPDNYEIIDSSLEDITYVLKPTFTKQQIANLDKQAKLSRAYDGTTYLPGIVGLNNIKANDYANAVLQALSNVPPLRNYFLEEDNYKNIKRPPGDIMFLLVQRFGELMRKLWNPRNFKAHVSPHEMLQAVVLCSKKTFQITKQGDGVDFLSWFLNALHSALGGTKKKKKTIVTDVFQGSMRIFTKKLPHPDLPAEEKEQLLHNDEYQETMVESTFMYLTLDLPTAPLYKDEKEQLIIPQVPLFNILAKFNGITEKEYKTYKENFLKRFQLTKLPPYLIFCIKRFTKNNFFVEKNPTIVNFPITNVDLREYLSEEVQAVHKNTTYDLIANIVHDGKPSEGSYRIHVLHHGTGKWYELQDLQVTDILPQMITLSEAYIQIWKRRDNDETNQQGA
Summary of the method: as §1

USP4 = target: T4, USP4 (UniProt Q13107)
T4 sequence (whole entry): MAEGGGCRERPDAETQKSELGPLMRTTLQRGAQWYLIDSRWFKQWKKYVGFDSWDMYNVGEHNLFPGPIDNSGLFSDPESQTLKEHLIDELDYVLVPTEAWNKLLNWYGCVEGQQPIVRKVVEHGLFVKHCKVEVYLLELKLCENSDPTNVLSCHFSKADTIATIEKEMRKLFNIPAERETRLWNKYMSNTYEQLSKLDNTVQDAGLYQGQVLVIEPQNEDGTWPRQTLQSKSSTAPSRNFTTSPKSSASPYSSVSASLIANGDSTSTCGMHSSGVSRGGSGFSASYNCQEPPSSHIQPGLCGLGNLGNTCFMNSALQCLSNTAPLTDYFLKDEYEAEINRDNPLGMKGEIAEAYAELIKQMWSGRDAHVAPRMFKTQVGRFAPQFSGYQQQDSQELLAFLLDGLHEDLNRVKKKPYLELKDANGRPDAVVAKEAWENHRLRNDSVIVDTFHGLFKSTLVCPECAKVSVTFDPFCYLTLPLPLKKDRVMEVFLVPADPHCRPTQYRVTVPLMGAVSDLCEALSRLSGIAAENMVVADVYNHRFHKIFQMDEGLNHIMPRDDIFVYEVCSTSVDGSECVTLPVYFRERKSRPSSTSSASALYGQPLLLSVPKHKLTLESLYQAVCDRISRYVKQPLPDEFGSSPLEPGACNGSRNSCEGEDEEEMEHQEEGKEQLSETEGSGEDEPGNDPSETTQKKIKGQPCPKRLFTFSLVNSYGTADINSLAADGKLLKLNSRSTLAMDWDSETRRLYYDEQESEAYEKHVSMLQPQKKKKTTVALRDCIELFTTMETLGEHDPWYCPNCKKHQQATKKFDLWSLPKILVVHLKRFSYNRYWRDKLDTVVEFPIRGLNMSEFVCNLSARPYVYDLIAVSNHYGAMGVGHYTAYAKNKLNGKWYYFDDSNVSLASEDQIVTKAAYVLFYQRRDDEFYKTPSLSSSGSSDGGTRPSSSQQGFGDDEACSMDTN
Summary of the method: as §1

Measured: log2 ratio of Biotin-Ahx-Ub-VS probe labelling

O=C(CCl)N[C@H]1CCS(=O)(=O)c2ccccc21
inactive: USP34 -0.277 | USP36 -0.115 | USP38 -0.13 | USP39 -0.176 | USP4 -0.212
